# Results published in PubChem BioAssay AID602179 (National Center for Advancing Translational Sciences (NCATS), 2012).
# Screen size: about 390,000 compounds; about 360 (0.092%) were called active. Calls follow the shape of the dose curve; as a rule, active = well fitted inhibition curve with a large enough effect; inconclusive = small, poorly fitted or top-dose-only effect; inactive = no such curve, though single readings can be large or run the other way. Shown is part of a subset that was picked to be rich in actives.
# Biological target: Isocitrate dehydrogenase [NADP] cytoplasmic (Homo sapiens) (UniProt O75874)
# Experiment: qHTS for Inhibitors of mutant isocitrate dehydrogenase 1 (IDH1): qHTS; also: nearly all actives have a fitted effect of over 65% in size
# Conditions: IDH1-R132H enzyme, NADPH consumption, diaphorase/resazurin fluorescence; series mostly up to 76.6 µM; activity change, negative = inhibition: at the top concentration
# Text: Unbiased genomic sequencing for 22 glioma genomes found recurrent mutation of isocitrate dehydrogenase 1 (IDH1) on chromosome 2q33-a gene encoding the cytosolic isoform of IIDH1associated with the tricarboxylic acid cycle (TCA) that catalyzes the oxidative decarboxylation of isocitrate, yielding alpha-ketoglutarate and CO2 via NADP+ to NADPH conversion. Subsequent studies confirmed the recurrent IDH mutations in up to 70% of secondary gliomas and in 10% of AML cases. […] This in effect defines IDH1 as an oncogene, and provides an extraordinary opportunity to discover chemical probes against mutant IDH1 that may translate into much needed new therapies for glioma and AML patients. […] NIH Chemical Genomics Center [NCGC] NIH Molecular Libraries Probe Centers Network [MLPCN] MLPCN Grant: DA032129 Assay Submitter (PI): Lenny Dang, Agios Pharmaceuticals
# IDH1-R132H (0.5 ug/mL) was dispensed into black, solid-bottom 1536-well plates at 3 uL/well in 20 mM Tris-HCl (pH 7.5), 150 mM NaCl, 10 mM MgCl2, 4 mM beta-ME, and 0.05% protease-free BSA. Then, 23 nL of compounds or DMSO were delivered to each well using a pin tool. A pre-read was run on the Viewlux to identify fluorescent compounds (540 nm excitation filter, 598 nm emission filter, bodipy mirror and 2 second exposure). After 30 minutes of incubation with compound, 3 uL of substrate mix were dispensed (0.016 mM NADPH, 2 mM alpha-KG, 20 mM Tris-HCl (pH 7.5), 150 mM NaCl, 10 mM MgCl2, and 0.05% protease-free BSA). Plates were spun for 1 min at 1000xg and incubated at room temperature for 80 min. Then 1.5 uL of each detection reagent component for the coupling system were added (0.12 mg/mL diaphorase and 0.072 mM resazurin, each in 20 mM Tris-HCl (pH 7.5), 150 mM NaCl, 10 mM MgCl2, and 0.05% protease-free BSA ) The protein, substrate and two detection components were maintained at 4 °C throughout the screen. Additionally, the substrate and resazurin reagents were protected from light. The plates were measured on an Envision plate reader for fluorescence signal using a 540 nm excitation filter and 590 nm emission filter with 10 flashes. 1x and 0x (no-enzyme) IDH1-R132H enzyme control were used to normalize %Activity of identified inhibitors; 0x enzyme values corresponded to 100% Activity (full inhibition), while 1x IDH1-R132H enzyme values were used to normalize 0%Activity (no inhibition). Concentration-response curves were fitted to the signals arising from the resulting fluorescence. The concentration-effect curves were then classified based on curve quality (r2), response magnitude and degree of measured activity, and compounds were subsequently categorized based on their curve class. […] Keywords: isocitrate dehydrogenase, IDH1, IDH1-R132H, MLSMR, MLPCN, NIH Roadmap, qHTS, NCGC
# Potency is read from the fitted curve at half-maximal effect.
# Isocitrate dehydrogenase [NADP] cytoplasmic (Homo sapiens), sequence (O75874 whole entry R132H, change not shown): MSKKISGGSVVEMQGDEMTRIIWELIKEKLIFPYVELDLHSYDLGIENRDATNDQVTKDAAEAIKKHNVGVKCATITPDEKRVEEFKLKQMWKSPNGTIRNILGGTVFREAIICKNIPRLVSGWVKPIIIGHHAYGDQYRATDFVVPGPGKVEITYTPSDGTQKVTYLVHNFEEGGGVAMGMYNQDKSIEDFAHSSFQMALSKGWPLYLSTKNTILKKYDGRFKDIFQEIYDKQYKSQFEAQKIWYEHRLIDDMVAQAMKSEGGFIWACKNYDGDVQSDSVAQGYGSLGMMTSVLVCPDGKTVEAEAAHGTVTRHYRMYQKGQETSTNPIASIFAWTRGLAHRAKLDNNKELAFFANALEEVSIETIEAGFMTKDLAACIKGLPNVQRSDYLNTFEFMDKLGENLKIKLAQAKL
SMILES,"activity change, negative = inhibition",Potency
Cc1ccc(CN2CCC(CNC(=O)c3cnn(-c4ccc(C)cc4)c3C3CCN(C(=O)OC(C)(C)C)CC3)CC2)cc1,0.407% (inactive),
Cc1ccc(CNC(=O)CSc2c3c(nc4cc(Cl)ccc24)CCCC3)cc1,12.5% (inactive),
COc1cc(C(=O)NCCc2csc3nc(-c4ccccc4C)nn23)cc(OC)c1OC,-17.5% (inactive),
COc1cccc(-n2ccn(CC(=O)NCc3ccc(C)cc3)c(=O)c2=O)c1,-2.1% (inactive),
COc1cc(C(=O)N2CCN(c3ccc(Nc4ccc(C)cc4)nn3)CC2)cc(OC)c1OC,4.91% (inactive),
Cc1noc(/C=C/N(C)C)c1S(=O)(=O)N1CCCC(C(=O)Nc2cccc(F)c2)C1 (configuration not stated),2.9% (inactive),
COc1ccc(-c2nnc(SCC(=O)Nc3ccccc3C)o2)cc1OC,-3.15% (inactive),
O=C(NCCc1ccc(Cl)cc1)c1ccc2nc(CCc3ccccc3)oc2c1,-6.32% (inactive),
CCOC(=O)c1ccc(NC(=O)CCS(=O)(=O)c2ccc(C)cc2)cc1,19.8% (inactive),
Cc1ccc2nc(/C(C#N)=C/c3ccc(-c4ccc(C(=O)OC(C)C)cc4)o3)[nH]c2c1,-13% (inactive),
CCC(=O)Nc1cccc(C(=O)OCc2cc(=O)n3nc(CC)sc3n2)c1,-9.41% (inactive),
CCOC(=O)c1c(C)oc2nc(C)nc(N(CC(C)C)CC(C)C)c12,-5.12% (inactive),
CCc1ccc(S(=O)(=O)c2nnn3c2nc(N2CCN(CC)CC2)c2sccc23)cc1,-17.2% (inactive),
COc1ccc(NC(=O)CSc2nccn2Cc2ccc3c(c2)OCO3)cc1,-2.7% (inactive),
CCN(CCCCOC(=O)c1ccc(OC)c(OC)c1)C(C)Cc1ccc(OC)cc1 (configuration not stated),1.03% (inactive),
Cc1ccc(Cl)cc1NC(=O)C(C)n1nnc2sc(-c3ccccc3)cc2c1=O (configuration not stated),-9.89% (inactive),
O=C(CCc1cn(Cc2ccc(F)cc2)c2ccccc12)NC1CCCCC1,-2.83% (inactive),
COc1ccc(OC)c(NC(=O)CSC2=Nc3ccccc3C3=NC(CC(=O)NCCc4ccccc4)C(=O)N23)c1 (configuration not stated),-6.25% (inactive),
COc1ccc(CN2C(=O)CC(Cc3ccc(C)cc3)C2=O)cc1OC (configuration not stated),0.852% (inactive),
N#Cc1nc(/C=C/c2ccc(F)cc2)oc1NCc1ccc(F)cc1,-16.7% (inactive),
CCCCn1c(CNC(=O)C23CC4CC(CC(C4)C2)C3)nnc1SCC(=O)Nc1ccc(C)cc1,-2.28% (inactive),
CCCCOc1ccc(Cn2c(=O)oc3ccc(C)cc32)cc1OC,0.174% (inactive),
Cc1ccc(-c2cc(-c3coc4ccccc4c3=O)c3c(n2)-c2cc(Cl)ccc2OC3)cc1,-15% (inactive),
COc1cccc(CNC(=O)C(NS(=O)(=O)c2ccc3nc(C)sc3c2)C(C)C)c1 (configuration not stated),2.39% (inactive),

SMILES,"activity change, negative = inhibition",Potency
COc1cc(-c2c(-c3ccc4c(c3)OCO4)noc2C)ccc1F,11% (inactive),
O=[N+]([O-])/C=C/c1ccc2c(ccn2Cc2ccccc2)c1,,20.7 µM (active)
O=C(COc1ccccc1Cl)Nc1ccc2nc(SCC(=O)N3CCCC3)sc2c1,-3.02% (inactive),
Cc1ccc(-c2ccc(CCC(=O)O)n2-c2ccc(C(N)=O)cc2)cc1,-7.5% (inactive),
Cc1nc2ccn(Cc3cccs3)c(=O)c2cc1C(=O)NCc1ccc(Cl)cc1,-1.97% (inactive),
CCOC(=O)c1c(C)n(S(=O)(=O)c2ccc(C)cc2C)c2ccc(NS(=O)(=O)c3ccc(C)cc3C)cc12,-0.772% (inactive),
Cn1c(COc2ccc(Cl)cc2)nc2ccccc2c1=O,,52.1 µM (active)
O=C(NCc1ccccc1)c1ccc2c(c1)nc1n2CCCCC1,-2.7% (inactive),
COc1ccc(C)cc1NC(=O)COCc1cc(-c2cccs2)on1,11% (inactive),
Cc1c(NC(=O)Cc2ccccc2)cccc1-c1nc2cccnc2s1,0% (inactive),
CCOc1cc(C2C(C(=O)OC)=C(C)NC3=C2C(=O)c2ccccc23)ccc1O (configuration not stated),3.72% (inactive),
COc1ccccc1NC(=O)CSc1oc(-c2ccco2)nc1S(=O)(=O)c1ccc(Br)cc1,5.21% (inactive),
CCCn1c(NCc2ccccc2F)nc2ccccc21,17.3% (inactive),
Cc1ccc(-c2nn(CCC(=O)Nc3ccc(OC(F)(F)F)cc3)c(=O)c3ccccc23)cc1,-1.17% (inactive),
CCCN1CCN(CCCNC(=O)c2ccc3nc(Cc4ccccc4)oc3c2)CC1,29.4% (inactive),
CN(Cc1ccccc1)c1ccc(-c2nc(-c3ccccc3)no2)cc1[N+](=O)[O-],10.1% (inactive),
CCOc1ccc(N(CC)S(=O)(=O)N2CCCC(C(=O)NCc3ccc(SC)cc3)C2)cc1 (configuration not stated),-6.03% (inactive),
CCOc1ccc(CNC(=O)Cn2cc3c(n2)-c2c(oc(C(=O)N4CCCC4)c2C)CC3)cc1,-2.43% (inactive),
Cc1ccc(C(=O)N2c3ncnn3C3(CCCCC3)[C@@H]3CCCC[C@@H]32)cc1,-7.57% (inactive),
COc1cc(OC)c(NC(=O)c2cc(S(=O)(=O)N3CCCC3)cn2C)cc1Cl,-0.894% (inactive),
CCn1c(=O)cc(OCC(=O)Nc2cc(Cl)c(OC)cc2OC)c2ccccc21,-5.22% (inactive),
Cc1ccc(Cl)cc1N1CCN(C(=O)c2cnc3c(-c4ccc(F)cc4)c(C)nn3c2C)CC1,-4.49% (inactive),
Cc1ccc(C(=O)Nc2ccc(C(=O)O)cc2)cc1S(=O)(=O)Nc1ccccc1,8.34% (inactive),
